Screening data from PubChem BioAssay.
A selection: hits, their analogues and other compounds. The true share with any hit is near 2.9%.
Shn3 inh set2 – reduces Shn3 3'UTR luciferase signal in osteoblasts; Clone20 osteoblast Shn3 3'UTR firefly luciferase, 24 h; inhibition, % at 12.5 µM; 0.52% of 360,000 active;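 active = mean inhibition of at least 75% with every replicate also reaching 75%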;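 note: 0% = median of neutral control wells and 100% = pilot-screen positive control compound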
EBV LMP1 NFkB – inhibitors of Epstein-Barr LMP1-induced NF-kappaB reporter. inhibition, % at 12.5 µM. 0.69% of 350,000 active. LMP1-induced NF-kappaB luciferase reporter cells, luminescence; in the data active = inhibition above about 41%;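 note: 0% = neutral control wells and 100% = reference inhibitor control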
CF NFkB inh – cystic fibrosis NF-kB activation inhibition | KKLEB NF-kB-GFP reporter, PAF-induced, GFP fluorescence overnight | 0.86% of 360,000 active | inhibition, % at 5 µM | AID 588850;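 active = at least 50% inhibition at 5 µM, scaled per plate between neutral and stimulator controls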;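 note: PAF is a Pseudomonas aeruginosa culture filtrate used as stimulus; plate controls were PAF-stimulated DMSO wells for no effect and unstimulated DMSO wells for full effect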
Peg3 promoter – reduces Peg3 promoter-driven luciferase expression in HeLa. HeLa PEG-Prom luciferase reporter, luminescence, overnight. inhibition, % at 20 µM. 1.7% of 360,000 active. AID 588405;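 active = inhibition of at least 50% at 20 µM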
TRPM1 prom inh – reduces MITF-dependent TRPM1 promoter luciferase signal | 0.83% of 330,000 active | inhibition, % at 12.5 µM | SK-MEL-5 TRPM1 promoter luciferase, 24 h | AID 488899;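 active = mean inhibition across replicates of 60% or more, whatever share of single replicates reaches that level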
KKLEB tox – CF airway cell cytotoxicity counter-screen; AID 602141; KKLEB CF airway cells viability, ATPlite luminescence, overnight; active compounds read low; cells stimulated with P. aeruginosa culture filtrate; activity change (cytotoxicity), % at 5 µM; 0.36% of 360,000 active;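 active = corrected activity change at or below -50% at 5 µM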
* hit, by the source's call; x = no result shown.

SMILES | Shn3 inh set2 | EBV LMP1 NFkB | CF NFkB inh | Peg3 promoter | TRPM1 prom inh | KKLEB tox
COC(=O)c1cc(=O)n(Cc2ccc(F)cc2)c(=Nc2ccccc2)s1 | -1.4 | -3.0 | 17.6 | 54.9* | 20.3 | 0.4
O=C(O)CSc1cc(NS(=O)(=O)c2cccc([N+](=O)[O-])c2)c2ccccc2c1O | 56.7 | 26.5 | 72.2* | 2.9 | 75.8* | -7.2
O=C(N/N=C/c1ccc(O)cc1O)c1ccc(NC(=O)C2CCCCC2)cc1 | 50.0 | 2.2 | 33.6 | 62.2* | 67.3* | -12.1
COc1ccc(C2CC=C(C(C)=O)CN2S(=O)(=O)c2ccc(C)cc2)cc1 (centres undefined) | 2.2 | x | 26.6 | -23.4 | x | -3.2
CCN(CC)Cc1nc2nc(Cl)c(Cl)nc2[nH]1 | -15.8 | 0.7 | 6.8 | -5.0 | x | 2.8
O=C(Nc1ccccn1)c1onc2c1CCCC2 | 39.4 | 41.0* | -6.6 | 32.3 | 7.4 | -6.8
Cn1c(NCCc2ccncc2)nc2cc(-c3ccccc3)sc2c1=O | -20.9 | x | 8.7 | -141.6 | x | -6.6
Cc1cc(C)c2c(NC(=O)CCl)nn(C)c2n1 | -13.2 | -30.6 | 16.6 | 52.0* | 3.7 | -16.8
COc1ccc(C(CCNCc2ccc(N(C)C)cc2)C(C)C)cc1 (centres undefined) | 50.9 | 2.4 | 2.4 | 27.1 | 23.1 | -10.5
O=C(c1ccccc1)N1CCSC1=S | -0.9 | 27.1 | 1.1 | -3.8 | -2.4 | 0.6
CC1=CC(C)(C)N(S(=O)(=O)c2ccc(F)cc2)c2ccccc21 | 25.6 | 9.6 | 30.2 | 29.9 | 34.4 | -29.2
O=C(c1ccccc1)c1c[nH]c(C(=O)C(Cl)(Cl)Cl)c1 | -5.9 | -6.7 | -34.8 | 39.5 | 5.0 | 11.2
CN(C)CCCn1cnc2c(c1=N)C(c1ccccc1)c1ccc3ccccc3c1O2 (centres undefined) | 3.2 | -75.8 | -8.2 | 108.7* | 98.8* | -27.9
COc1ccccc1/C=C/C=C1\Oc2c(ccc(O)c2CN(C)C)C1=O | -2.0 | -14.3 | -1.3 | -31.1 | 13.2 | 11.1
CN(C)c1ccc(/C=C2\CCC/C(=C\c3ccccc3)C2=O)cc1 | 22.7 | -21.4 | -20.8 | -110.1 | -5.4 | 11.5
COc1ccc(/C=C/C(=O)c2oc3ccc(F)cc3c2C)cc1 | -13.6 | -6.9 | -5.8 | -3.7 | -5.3 | -10.2
CCOC(=O)Cn1c(S(=O)(=O)Cc2ccc(F)cc2)nc(-c2ccccc2)c1-c1ccccc1 | 54.8 | -5.0 | 14.4 | 23.4 | -0.1 | 0.1
Cc1ccc(S(=O)(=O)Nc2ccccc2C(=O)Nc2nc(-c3ccc(F)cc3)cs2)cc1 | 75.0 | 21.3 | 49.1 | 41.4 | 43.8 | -57.7*
Cc1ccc2ccccc2c1C(O)c1ncc(-c2ccccc2F)[nH]1 (centres undefined) | 15.1 | x | -42.5 | 3.7 | x | -0.9
CC1(C(=O)NCC2CCOCC2)Cc2c(-c3cccc(C(F)(F)F)c3)ccnc2O1 (centres undefined) | 2.6 | x | 15.7 | 10.4 | x | -25.4
CCCCC1(Cc2ccc([N+](=O)[O-])cc2)C(=O)N(c2ccccc2)N(c2ccccc2)C1=O | 91.9* | 26.9 | -24.6 | 28.0 | 17.5 | -4.0
CCOC(=O)C1(C)CCN1C(=O)c1ccccc1 (centres undefined) | -21.7 | x | 5.6 | 4.3 | x | 8.0
CCSc1nc2ccccc2n1C(=O)/C=C/c1ccc(OC)c(OC)c1 | 95.8* | 82.3* | 84.3* | 103.1* | 75.9* | -2.2
COc1cccc(NC(=O)COC(=O)C2CCCCC2)c1 | 4.8 | -3.6 | -17.8 | -8.2 | -0.4 | -1.5
N#Cc1c(N)n(C2OC(CO)C(O)C2O)c2ncnc(N)c12 (centres undefined) | 65.1 | 65.9* | 89.3* | 96.1* | 70.6* | -62.3*
SMILES | Shn3 inh set2 | EBV LMP1 NFkB | CF NFkB inh | Peg3 promoter | TRPM1 prom inh | KKLEB tox
CC1(C(=O)NS(=O)(=O)c2ccccc2Cl)CCN1C(=O)c1ccco1 (centres undefined) | -11.5 | x | 13.1 | 1.6 | x | -4.5
N=c1c2c(ncn1CCCO)Oc1c(ccc3ccccc13)C2c1ccccc1 (centres undefined) | -2.1 | -4.1 | 7.5 | 72.7* | 32.5 | -7.1
O=C(O)c1cc(/C=N\O)ccc1OCc1ccccc1 | -20.9 | -7.7 | 1.3 | -25.9 | 1.7 | 2.3
COc1ccc(OC)c(C(=O)/C=C/c2cccnc2)c1 | -19.0 | 12.7 | 22.7 | 75.5* | 2.3 | -13.6
O=C(c1ccc([N+](=O)[O-])o1)N1CCN(c2nc3c(F)cc(F)cc3s2)CC1 | 25.7 | -24.4 | 10.3 | -5.1 | 79.3* | -14.6
OCCN1CCN(CC(O)COc2ccc(C34CC5CC(CC(C5)C3)C4)cc2)CC1 (centres undefined) | -8.2 | -8.5 | 20.7 | 113.9* | 22.3 | -43.2
CC(C)N=C(N)N=C(N)Nc1ccc(Cl)cc1 | 90.8* | -0.4 | 5.5 | 17.3 | 1.5 | -13.6
CC1(C(=O)NS(=O)(=O)C2CC2)CCN(C(=O)COc2ccc(Cl)cc2Cl)C1 (centres undefined) | -5.0 | x | -19.5 | 4.2 | x | 6.3
COc1ccc(C(=O)Nc2nc3cc4c(cc3s2)OCO4)c(OC)c1 | -62.9 | -20.3 | 48.9 | -203.6 | -70.0 | -54.4*
CC(C)(C)OC(=O)C[C@H]1C/C=C\C[C@@H](CC(=O)N(CCO)Cc2ccccc2)C(=O)NC[C@@H](c2ccccc2)OC1=O | -4.6 | 17.9 | -12.7 | -2.6 | -1.2 | -6.6
Cc1cc(C)n(S(=O)(=O)c2cc(C(=O)O)c(Cl)cc2Cl)n1 | -31.6 | 3.6 | 10.7 | 6.6 | -11.6 | -8.6
O=C(c1cnn(-c2ccccc2)c1)c1cc(Br)ccc1O | -31.9 | -5.5 | 10.4 | -36.6 | x | 0.0
NS(=O)(=O)c1ccc(N=Nc2ccc(O)c3ncccc23)cc1 | 78.4 | 17.9 | -11.1 | 56.4* | 33.4 | 6.2
N=c1n(CC(=O)c2ccc(Br)s2)c2ccccc2n1Cc1ccccc1 | 13.8 | -8.5 | 1.6 | 100.6* | 89.6* | -34.3
CCC(C)Sc1nc2c(cnn2-c2ccc(C)c(C)c2)c(=O)[nH]1 (centres undefined) | -15.4 | -20.2 | 29.7 | 9.7 | -1.8 | -12.2
O=C(C1CCC(CNS(=O)(=O)c2cccs2)CC1)N1CCN(c2ccc(Cl)cc2)CC1 (centres undefined) | 87.7* | 32.7 | 0.9 | 7.5 | 69.0* | -0.4
COc1ccc(-c2csc(/C(C#N)=C/Nc3ccc4c(c3)OCCO4)n2)cc1 | 8.8 | -11.4 | 62.1* | 27.8 | 13.4 | -63.5*
Cn1c(=N)n(CC(=O)c2ccc(Br)s2)c2ccccc21 | -29.0 | -42.5 | 4.3 | -137.6 | -15.2 | -7.3
O=C(Nc1cccc(NC(=O)c2ccc([N+](=O)[O-])o2)c1)c1ccco1 | 8.3 | -20.9 | 42.6 | 57.2* | 63.9* | -8.4
CNC(=O)C1CC(=O)N(CCc2ccc(OC)c(OC)c2)C(=Nc2ccc(F)cc2)S1 (centres undefined) | 7.3 | 2.9 | -2.4 | 18.3 | -5.7 | 3.8
C#CCn1c(S(=O)(=O)Cc2ccc(F)cc2)nc(-c2ccccc2)c1-c1ccccc1 | 21.3 | 42.6* | 8.8 | 11.0 | -16.8 | 2.7
COc1ccc(CNC(=O)Nc2nc(C(N)CCc3ccccc3)cs2)cc1 (centres undefined) | 0.3 | x | 8.3 | 88.0* | x | -6.2
